# Experimental data: PubChem BioAssay (NCATS)
# Inconclusive results are not listed. A call without a number means that no potency is given here. Values without a mark were called inactive. Activity calls are given as the source filed them. Calls follow the shape of the dose curve; as a rule, active = well fitted curve in the direction sought with a large enough effect; inconclusive = small, poorly fitted or top-dose-only effect, or another doubt; inactive = no such curve, though single readings can be large; an effect the other way counts as inactive or inconclusive.
# How the values were obtained:
# [1] = qHTS to identify inhibitors of the type 1 interferon - major histocompatibility complex class I in skeletal muscle: primary screen against the NCATS Mechanism Interrogation Plate v5.0 (MIPE) Libary (AID 1347411); also: nearly all actives have a fitted effect of over 65% in size; also: potency is read from the fitted curve at half-maximal effect
# Summary of the method: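 Immortalized human C25cl48 myoblasts with HiBit knocked into endogenous HLA-B*08:01 were stimulated with 4.0 ng/ml IFN-beta and exposed to compounds (11-point 1:3 titration, top 46 uM final) for 24 hrs at 37 C; HiBiT lytic luminescence measured.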
# [2] = target: Calcium and integrin-binding protein 1 (Homo sapiens) (UniProt Q99828); assay: Primary qHTS for Identification of Calcium Integrin Binding Protein 1 (CIB1) Competitor (AID 1508620);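 also: GST tagged CIB1 binding a fluorescein labelled alphaIIb integrin peptide tracer; top concentration of the series differs between compounds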
# Summary of the method: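 Fluorescence polarization competition: GST-tagged CIB1 (1 uM final) preincubated with compound 15 min at room temperature, then FITC-labelled alphaIIb peptide (100 nM final) added. After 15 min at room temperature, polarization read at Ex 480/Em 540.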
# [3] = target: Calcium and integrin-binding protein 1 (Homo sapiens) (UniProt Q99828); assay: Confirmatory qHTS for Identification of Calcium Integrin Binding Protein 1 (CIB1) Competitor (AID 1508617); also: nearly all actives have a fitted effect of over 65% in size
# Summary of the method: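 Fluorescence polarization competition: CIB1-GST (1 uM final) in 5 mM HEPES pH 7.4, 125 mM NaCl, 5 mM CaCl2, 0.01% Tween20 preincubated 15 min RT with compound (up to 114 uM), then FITC-alphaIIb peptide (100 nM) added, 15 min RT.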
# Sequence of Calcium and integrin-binding protein 1 (Homo sapiens) (Q99828 whole entry, looked up): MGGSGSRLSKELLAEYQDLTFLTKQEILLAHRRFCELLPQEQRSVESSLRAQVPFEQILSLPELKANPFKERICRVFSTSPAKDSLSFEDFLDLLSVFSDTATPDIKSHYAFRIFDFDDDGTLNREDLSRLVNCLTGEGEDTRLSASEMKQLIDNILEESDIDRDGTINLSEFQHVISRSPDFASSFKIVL
compound,measurement,setting,value
NS(=O)(=O)NCCNc1nonc1C(=Nc1ccc(F)c(Br)c1)NO,Potency,[1],inactive
same,Potency,[2],inactive
CCC/C=C/C(=O)O[C@H]1CC(C)(C)CC2[C@]13[C@H](O)O[C@@]21CCC2[C@@]4(C)CC[C@H](O[C@@H]5O[C@H](C(=O)O)[C@@H](O)[C@H](O[C@@H]6O[C@H](CO)[C@H](O)[C@H](O)[C@H]6O[C@@H]6O[C@@H](C)[C@H](O)[C@@H](O)[C@H]6O[C@@H]6OC[C@](O)(CO)[C@H]6O)[C@H]5O[C@@H]5O[C@H](CO)[C@H](O)[C@H](O)[C@H]5O)C(C)(C)C4CC[C@@]2(C)[C@]1(C)C[C@H]3OC(C)=O (stereo partly specified),"activity change, negative = inhibition",[2],-7.58% [at 12.4 µM]
O=C(OCC12OC1C=CC(OC(=O)c1ccccc1)C2O)c1ccccc1 (stereo unspecified),Potency,[2],inactive
COc1ccc2cc(OCC3(C(=O)O)CN(C(=O)c4ccc(F)cc4)C3)ccc2c1,Potency,[1],inactive
same,Potency,[2],inactive
CON(C)C(=O)N1N=C(c2cc(F)ccc2F)S[C@@]1(CCCN)c1ccccc1,Potency,[2],inactive
COc1cc2c(cc1O)CCN[C@]21CS[C@@H]2c3c(OC(C)=O)c(C)c4c(c3[C@H](COC1=O)N1[C@@H]2[C@H]2c3c(cc(C)c(OC)c3O)C[C@@H]([C@@H]1O)N2C)OCO4,Potency,[1],0.0848 µM (active)
COC(=O)C1C(c2ccc(O)cc2)C(C(=O)OC)C1c1ccc(O)cc1 (stereo unspecified),Potency,[2],inactive
COC(=O)c1ccc(O[C@@H]2O[C@H](CO)[C@@H](O)[C@H](O)[C@H]2O)c(OC)c1,Potency,[2],inactive
CN1CC[C@@H](NC(=O)Nc2ccc(C#N)cc2)C[C@@H]1c1nc2ccccc2[nH]1,Potency,[1],inactive
same,Potency,[2],inactive
CC1=C(CC(=O)O)c2cc(F)ccc2C1=Cc1ccc(S(C)(=O)=O)cc1,Potency,[2],inactive
Cc1c(N2C(=O)c3ccc(C(=O)O)cc3C2=O)c(=O)n(-c2ccccc2)n1C,Potency,[2],inactive
CNc1nc(Nc2cnn([C@H]3CCN(C4COC4)C[C@@H]3F)c2Cl)ncc1C(F)(F)F,Potency,[1],inactive
same,Potency,[2],inactive
COc1cc2c(Nc3ccc(Cl)c(Cl)c3F)ncnc2cc1OCC1C[C@@H]2CN(C)C[C@@H]2C1 (stereo partly specified),Potency,[1],20.8 µM (active)
CCOc1cc2ncc(C#N)c(Nc3ccc(OCc4ccccn4)c(Cl)c3)c2cc1NC(=O)/C=C/CN(C)C,Potency,[1],4.66 µM (active)
same,Potency,[2],inactive
C=C(C)[C@H]1C[C@@H](O)C(=C)CC[C@@H](O)C(=C)[C@@H](O)C1,Potency,[2],inactive
CC(=O)c1c(O)cc2c(c1C)C(=O)CC(O)C2 (stereo unspecified),Potency,[3],inactive
C/C=C(\C)C(=O)O[C@@H]1CC2[C@@H](CC=C3C[C@@H](O[C@H]4C[C@H](OC)[C@H](O[C@H]5C[C@H](OC)[C@H](O[C@H]6C[C@H](OC)[C@H](O[C@H]7C[C@@H](OC)[C@H](O[C@@H]8O[C@H](CO)[C@@H](O)[C@H](O)[C@H]8O)[C@@H](C)O7)[C@@H](C)O6)[C@@H](C)O5)[C@@H](C)O4)CC[C@@]32C)[C@@]2(O)CC[C@H](C(C)=O)[C@@]12C (stereo partly specified),"activity change, negative = inhibition",[2],0.036% [at 12.4 µM]
C[C@@H]1O[C@@H](O[C@H]2[C@H](OC(=O)C34CCC(C)(C)CC3C3=CCC5C6(C)CC(O)C(O[C@@H]7O[C@H](CO)[C@@H](O)[C@H](O)[C@H]7O)C(C)(C(=O)O)C6CCC5(C)C3(CO)CC4)O[C@H](C)[C@H](O)[C@@H]2O)[C@H](O)[C@H](O)[C@H]1O[C@@H]1OC[C@@H](O)[C@H](O)[C@H]1O (stereo partly specified),Potency,[2],inactive
CCCC1=CC2=C(CO1)C(=O)C(C)(OC(=O)c1c(C)cc(OC)cc1O)C(O)C2 (stereo unspecified),Potency,[2],inactive
CC1CCC23COC(=O)C2=CC(O)CC3C1(C)CCC1=CC(=O)OC1O (stereo unspecified),Potency,[2],inactive
COC(=O)C1=CO[C@@H](O[C@@H]2O[C@H](CO)[C@@H](O)[C@H](O)[C@H]2O)[C@@H]2[C@@H](C)[C@@H](O)C[C@H]12,Potency,[2],inactive
CC(=O)OC[C@]1(O)[C@H]2[C@H](OC(=O)CC(C)C)OC=C(CO[C@@H]3O[C@H](CO)[C@@H](O)[C@H](O)[C@H]3O)[C@H]2C[C@@H]1O,Potency,[2],inactive
COC(=O)[C@]12C(=O)C(C)=C(O)[C@@]1(C)C(C)=CC1[C@@]34CC[C@@H](OC(C)=O)C(C)(C)C3[C@H](C[C@]12C)OC4=O (stereo partly specified),Potency,[2],inactive
CCOc1nc2cccc(C(=O)O)c2n1Cc1ccc(-c2ccccc2-c2noc(=O)[nH]2)cc1,Potency,[2],inactive
C/C=C(\C)C(=O)O[C@H]1[C@@H](O[C@]2(COC(=O)CC(C)C)O[C@H](COC(=O)C(C)C)[C@@H](OC(C)=O)[C@@H]2O)O[C@H](COC(C)=O)[C@@H](O)[C@@H]1O,Potency,[2],inactive
C/C(=C\CCC(C)(O)c1ccc(C)cc1)C(=O)O (stereo unspecified),Potency,[2],inactive
CNC(=O)COC(=O)NCCC1CCN(c2cccc(C)n2)CC1,Potency,[2],inactive
COc1cc(C2c3cc(O)c(OC)cc3CC(CO)C2CO)ccc1O (stereo unspecified),Potency,[2],inactive
CC1(CCC(=O)O)C(=O)C=CC23CC4CC(OC4(C)C2O)C13 (stereo unspecified),Potency,[2],inactive
CCn1cc(C2=NOC(C(=O)Nc3c(C)n(C)n(-c4ccccc4)c3=O)C2)c(C)n1 (stereo unspecified),Potency,[2],inactive
CCCn1cnc2c(NCc3ccccc3)nc(N[C@H](CC)CO)nc21,Potency,[2],inactive
CC1(C)CCC(C)(C)c2cc3c(cc21)Sc1ccccc1N=C3c1ccc(C(=O)O)cc1,Potency,[2],inactive
C=C1C[C@]23C[C@H]1CC[C@H]2[C@]1(C)CCC[C@@]2(CO)C(=O)O[C@H]([C@H]21)[C@@H]3O,Potency,[2],inactive
OC[C@H]1O[C@@H](n2cnc3c(NCc4ccc(O)cc4)ncnc32)[C@H](O)[C@@H]1O,Potency,[2],inactive
O=C(/C=C/c1ccc(O)cc1)OC[C@]12O[C@H]1[C@@H](O)[C@@H]1C=CO[C@@H](O[C@@H]3O[C@H](CO)[C@@H](O)[C@H](O)[C@H]3O)[C@@H]12,Potency,[2],inactive
C[C@@H](OC(=O)/C=C/c1ccc(O)cc1)C1=C[C@]2(C=C[C@@H]3C(C(=O)O)=CO[C@@H](O[C@@H]4O[C@H](CO[C@@H]5O[C@H](CO)[C@@H](O)[C@H](O)[C@H]5O)[C@@H](O)[C@H](O)[C@H]4O)[C@@H]32)OC1=O,Potency,[2],inactive
OCC1OC(Oc2cc(O)c3c(c2)OC(c2ccc(O)cc2)C(O)C3)C(O)C1O (stereo unspecified),Potency,[2],inactive
Nc1c(Br)cc(Br)cc1CNC1CCC(O)CC1 (stereo unspecified),Potency,[2],inactive
C=C(C(=O)OC)C1CCC2(C)C(O[C@@H]3O[C@H](CO)[C@@H](O)[C@H](O)[C@H]3O)CC(=O)C(C)C2C1O (stereo partly specified),Potency,[2],inactive
CC1(C)CCCC2(C)C(CO)C3CCC2C31 (stereo unspecified),Potency,[2],inactive
Cc1cc(C)c(S(=O)(=O)N(Cc2ccc(-c3cccc(S(C)(=O)=O)c3)cc2)Cc2ccc(C(F)(F)F)o2)c(C)c1,Potency,[2],inactive
